In PubChem BioAssay (NCATS):
Where “and” joins values, the source holds several entries; their conditions need not be identical. Equal entries are not always repeated. Records with an inconclusive call do not appear. Calls of active or inactive are those of the source. Calls come from the whole dose curve; as a rule, active = well fitted cell-killing curve with a large enough effect; inconclusive = small, poorly fitted or top-dose-only effect; inactive = flat fitted curve, though single readings scatter.

Assay: Cellular viability qHTS for adrenocortical cancer (ACC) cell line NCI-H295R (AID 1963990); note: nearly all actives have a fitted effect of over 60% in size
Settings: CellTiter-Glo ATP luminescence, 48 h; series mostly up to 46.1 µM; activity change, negative = viability loss: at the top concentration
Text: PI: Naris Nilubol, MD Surgical Oncology Program, National Cancer Institute (NCI) National Institute of Health (NIH), Bethesda, Maryland Adrenocortical cancer (ACC) is a rare malignancy with poor survival outcomes and few treatment options. Currently, mitotane is the only FDA-approved therapy for ACC. Although adjuvant radiation therapy is rarely utilized, it has the potential to improve survival in select cases. Through a quantitative high-throughput drug screen (qHTS), we identified auranofin (AF), a thioredoxin reductase (TXNRD) inhibitor, as a promising candidate drug. This study aims to evaluate whether AF can enhance the efficacy of radiation therapy in the treatment of ACC. Two human ACC cell lines, SW-13 and NCI-H295R, were screened using the National Center for Advancing Translational Sciences (NCATS) Pharmaceutical Collection (NPC) and the Mechanism Interrogation PlatE (MIPE) library (~4,991 compounds). CellTiter-Glo (Cat # G7570, Promega, Madison, WI) was utilized to measure cell viability. Described herein are the results of the corresponding viability assay.
PROTOCOL TABLE (as described by Inglese J, Shamu CE and Guy RK. 2007) SEQUENCE No. (e.g., 1, 2, 3, etc.); […] (e.g., Cells, Incubation, Reagent, etc.); VALUE; DESCRIPTION. 1; Cells; 5 uL; white, solid-bottom, 1536-well tissue-culture treated plates. 2; Time; overnight culture at 37C with 5% CO2. 3; Compounds and control; 23 nL; Kalypsis pin tool (Wako USA) equipped with a 1536-well pin head to transfer to the assay plates. 4; Time; 48 hours; 37C with 5% CO2. 5; Reagent; 4 uL; CellTiter-Glo luminescent substrate mix. 6; Time; 20 min at room temperature. 7; Detection; Luminescence; ViewLux plate reader NOTES (numbers refer to Sequence numbers above) 1. NCI-H295R cells were harvested from a T175 flask and resuspended in ITS-supplemented DMEM serum-free medium at a concentration of 300 000 cells/mL. Then 5 uL of resuspended cells were dispensed into each well of white, solid-bottom, 1536-well tissue-culture-treated plates using a multidrop combi dispenser. The plates were covered with stainless steel gasket lids. 2-3. The plates were cultured overnight at 37C with 5% CO2. Twenty-three nL of compounds (eight selected concentrations from the NPC / MIPE) or positive control (10 mM stock of bortezomib) in DMSO was transferred to each well of the assay plate using a pin tool (Kalypsys, San Diego, CA, USA). The final concentration of the compounds in the 5 uL assay volume ranged from 0.5 nM to 46 uM. 4-6. After 48 hours of incubation at 37C and 5% CO2, 4 uL of CellTilter-Glo luminescent substrate mix (Promega, Madison, WI, USA) was added to each well. Then the plates were incubated for 20 minutes at room temperature. 7. After incubation, luminescence was measured using a ViewLux plate reader (PerkinElmer, Waltham, MA, USA) with a clear filter was used to measure the number of metabolically competent cells. To determine compound activity in the qHTS assay, the titration-response data for each sample was plotted and modeled by a four-parameter logistic fit yielding IC50 and efficacy (maximal response) values. Raw plate reads for each titration point were normalized relative to positive control ([…], 100% inhibition) and DMSO-only wells (basal, 0%). REFERENCES: Inglese J, Shamu CE and Guy RK, Reporting data from high throughput screening of small molecule libraries, Nature Chemical Biology, 2007, 3(8): 438-441. doi.org/10.1038/nchembio0807-438.

| Compound | activity change, negative = viability loss | Potency |
| --- | --- | --- |
| CCCCC/C=C\C/C=C\C/C=C\C/C=C\CCCC(=O)NCC(=O)O | -15.7% (inactive) |  |
| CN(C)C(=O)Oc1cc(OC(=O)N(C)C)cc(C(O)CNC(C)(C)C)c1 (stereo not given) | -5.86% (inactive) |  |
| O=[N+]([O-])O[C@H]1CO[C@H]2[C@@H]1OC[C@H]2O[N+](=O)[O-] | 6.42% (inactive) |  |
| O=[N+]([O-])c1cc([As](=O)(O)O)ccc1O | 8.15% (inactive) |  |
| Cc1ccccc1-n1c(Cn2cnc3c(N)ncnc32)nc2cccc(C)c2c1=O | 3.3% (inactive) |  |
| CCCCCCCCCC(=O)O[C@H]1CC[C@H]2[C@@H]3CCC4=CC(=O)CC[C@@H]4[C@H]3CC[C@]12C | -14.5% (inactive) |  |
| C[C@H]1CCC/C=C/C2C[C@H](O)C[C@H]2[C@H](O)/C=C/C(=O)O1 (stereo not given in full) |  | 0.224 µM (active) |
| C[C@]12CC[C@H]3[C@@H](CCC4=CC(=O)CC[C@@]43C)[C@H]1CC[C@H]2OC(=O)CCC1CCCC1 | -15.7% (inactive) |  |
| CCCN(CCC)c1c([N+](=O)[O-])cc(S(N)(=O)=O)cc1[N+](=O)[O-] |  | 7.94 µM (active) |
| NC(=O)CS(=O)C(c1ccccc1)c1ccccc1 (stereo not given) | -0.766% (inactive) |  |
| c1ccc2nc(N3CCNCC3)ccc2c1 | 5.27% (inactive) |  |
| COC(=O)[C@@]12OC[C@]34[C@H]([C@@H](O)[C@@H]1O)[C@@]1(C)CC(=O)C(O)=C(C)[C@@H]1C[C@H]3OC(=O)[C@H](OC(=O)/C=C(\C)C(C)C)[C@@H]24 |  | 12.6 µM (active) |
| CC(C)c1c(CN(C)C(C)Cc2ccccc2)n(C)n(-c2ccccc2)c1=O (stereo not given) | -0.835% (inactive) |  |
| COP(=S)(OC)Oc1ccc(S(=O)(=O)N(C)C)cc1 | -2.6% (inactive) |  |
| N[C@@H](Cc1ccc(N(CCCl)CCCl)cc1)C(=O)O |  | 28.2 µM (active) |
| c1ccc2c(c1)sc1ccccc12 | -0.145% (inactive) |  |
| Cn1c(/C=C/CO)c(CO)c2c1C(=O)C=C(N1CC1)C2=O | 7.33% (inactive) |  |
| Cc1[nH]nc2ccc(-c3cncc(OC[C@@H](N)Cc4c[nH]c5ccccc45)c3)cc12 |  | 2.24 µM (active) |
| COc1cc(C[C@@H](C)N)c(OC)cc1Br | -29.4% [at 92.7 µM] (inactive) |  |
| COC(=O)C(Cl)C(=O)OC | -9.07% (inactive) |  |

| Compound | activity change, negative = viability loss | Potency |
| --- | --- | --- |
| O=c1[nH]c2ccc(Cl)cc2c(N[C@@H]2CN3CCC2CC3)c1-c1nc2ccccc2[nH]1 |  | 0.355 µM (active) |
| Oc1ccc(Cl)cc1 | 1.45% (inactive) |  |
| C[C@H]1O[C@@H](O[C@H]2[C@@H](O)C[C@H](O[C@H]3[C@@H](O)C[C@H](O[C@H]4CC[C@@]5(C)[C@H](CC[C@@H]6[C@@H]5CC[C@]5(C)[C@@H](C7=CC(=O)OC7)CC[C@]65O)C4)O[C@@H]3C)O[C@@H]2C)C[C@H](O)[C@@H]1O |  | 0.0651 µM (active) |
| N#Cc1nn(-c2c(Cl)cc(C(F)(F)F)cc2Cl)c(N)c1S(=O)C(F)(F)F (stereo not given) |  | 2.59 µM (active) |
| COc1ccc(C(=O)c2c(C)n(CCN3CCOCC3)c3cc(I)ccc23)cc1 |  | 20 µM (active) |
| CNC(C)Cc1ccc2c(c1)OCO2 (stereo not given) | 1.2% [at 92.7 µM] (inactive) |  |
| CC[C@@H](C(N)=O)N1CCCC1=O | -4.49% (inactive) |  |
| C[C@@H]1O[C@@H](O[C@@H]2C=C3CC[C@@H]4[C@H](CC[C@]5(C)[C@@H](c6ccc(=O)oc6)CC[C@]45O)[C@@]3(C)CC2)[C@H](O)[C@H](O)[C@H]1O |  | 11.2 nM (active) and 7.3 nM (active) |
| COCCOCCO | -0.34% [at 92.7 µM] (inactive) |  |
| CC(C)=CC1C(C(=O)OCN2C(=O)C3=C(CCCC3)C2=O)C1(C)C (stereo not given) | -22.9% (inactive) |  |
| CCC1(c2ccccc2)C(=O)N(COC)C(=O)N(COC)C1=O | -7.65% (inactive) |  |
| CC(=O)O[C@@]12CO[C@@H]1C[C@H](O)[C@@]1(C)C(=O)[C@H](O)C3=C(C)[C@@H](O)C[C@@](O)([C@@H](OC(=O)c4ccccc4)[C@H]21)C3(C)C | -15.6% (inactive) |  |
| Nc1ccc([As](=O)(O)O)cc1 | -1.66% (inactive) |  |
| C[C@]12Cc3cn[nH]c3C[C@@H]1CC[C@@H]1[C@@H]2CC[C@@]2(C)[C@H]1CC[C@]2(C)O | -8.1% (inactive) |  |
| N[C@@H]1C[C@H]1c1ccccc1 | 1.22% (inactive) |  |
| C[C@]12CC[C@H]3[C@@H](CCC4=CC(=O)CC[C@@H]43)[C@@H]1CC[C@@H]2O | -18.2% (inactive) |  |
| CCOC(=O)Nc1ccc(NCc2ccc(F)cc2)cc1N | 6.21% (inactive) |  |
| CCCOC(=O)c1cncn1C(C)c1ccccc1 (stereo not given) | -1.73% (inactive) |  |
| C[C@]12Cc3nonc3C[C@@H]1CC[C@@H]1[C@@H]2CC[C@@]2(C)[C@H]1CC[C@]2(C)O |  | 23.1 µM (active) |
| CC(Cc1ccccc1)NCCn1cnc2c1c(=O)n(C)c(=O)n2C (stereo not given) | -11.7% [at 92.7 µM] (inactive) |  |
